# hiPSC survival: enhancers of single-cell hiPSC survival, primary screen, ATPlite luminescence; AID 602274, 2012; hit rate 0.044% among 360,000; 100% = ROCK inhibitor wells, 0% = DMSO; survival enhancement, % at 20 µM; in the data active means survival enhancement above about 18%;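 further: cells exposed to compounds for 16 hours before the ATP read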
# ABCB6 inh 2: ABCB6 transporter inhibitors, primary screen, K562-ABCB6 cells, flow cytometry, MLPCN library; K562-ABCB6 porphyrin accumulation, 1 h; active compounds read low; fluorescence ratio to DMSO, % at 10 µM; hit rate 0.19% among 360,000;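 active means fluorescence ratio to DMSO below 75%, the collection mean minus 3 SD; inconclusive means too few cells collected in the well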;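 further: signal is porphyrin accumulated inside mitochondria; lower ratio means ABCB6 inhibition with less porphyrin fluorescence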
# Target sequence (Q9NP58 whole entry, looked up): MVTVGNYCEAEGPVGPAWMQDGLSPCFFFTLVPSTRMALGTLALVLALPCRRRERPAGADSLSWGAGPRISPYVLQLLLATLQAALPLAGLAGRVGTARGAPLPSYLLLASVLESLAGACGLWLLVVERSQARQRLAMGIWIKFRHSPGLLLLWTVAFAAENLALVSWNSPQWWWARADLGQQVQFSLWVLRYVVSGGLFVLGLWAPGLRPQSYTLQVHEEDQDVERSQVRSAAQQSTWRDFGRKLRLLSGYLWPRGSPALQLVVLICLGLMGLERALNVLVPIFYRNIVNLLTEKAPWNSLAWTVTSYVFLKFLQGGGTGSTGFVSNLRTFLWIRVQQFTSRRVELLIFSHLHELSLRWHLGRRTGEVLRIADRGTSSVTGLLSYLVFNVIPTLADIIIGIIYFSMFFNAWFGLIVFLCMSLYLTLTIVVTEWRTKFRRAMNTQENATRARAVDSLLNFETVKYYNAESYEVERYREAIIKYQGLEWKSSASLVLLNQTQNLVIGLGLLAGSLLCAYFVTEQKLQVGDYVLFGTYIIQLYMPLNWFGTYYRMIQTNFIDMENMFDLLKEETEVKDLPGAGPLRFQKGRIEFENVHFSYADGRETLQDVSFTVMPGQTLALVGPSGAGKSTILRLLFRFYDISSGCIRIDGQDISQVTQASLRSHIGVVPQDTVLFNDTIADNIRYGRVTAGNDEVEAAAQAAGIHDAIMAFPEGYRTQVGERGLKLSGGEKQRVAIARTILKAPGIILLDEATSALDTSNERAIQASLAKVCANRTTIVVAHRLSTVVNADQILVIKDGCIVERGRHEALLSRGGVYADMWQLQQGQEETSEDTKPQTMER
# MIN6 prolif: inducers of MIN6 beta-cell proliferation, primary screen, ATP luminescence, uHTS; MIN6 cells proliferation, ATPlite luminescence, 48 h; cells starved in 0.2% serum; 100% = growth in 10% serum; proliferation, % at 10 µM; hit rate 0.29% among 330,000;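 active means compounds whose signal lies at least 3.5 SD above the mean of all wells on their plate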
# Myeloid diff 2: induction of myeloid progenitor differentiation, primary screen, cell-based, flow cytometry, MLPCN library. ER-HoxA9 myeloid progenitors, lysozyme-GFP differentiation. calls only at 10 µM. hit rate 1% among 360,000. AID 624256, 2012;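 active means normalized GFP-positive differentiation at or above the plate's own cutoff, the solvent-only control mean plus 3 SD; inconclusive means no clear call, values can overlap the other calls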;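 further: cells exposed to compound for four days before flow analysis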
# Cardio protect: cardioprotection against H2O2-induced cell death, primary screen, uHTS, H9c2 cells, ATPLite luminescence; AID 588492, 2011; protection from H2O2 cell death, % at 20 µM; H9c2 cardiomyocytes, H2O2 injury protection, 2 h; hit rate 0.63% among 360,000;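 active means compounds giving at least 50% protection of heart cells from peroxide-induced death in the single-dose screen, raw or plate-pattern-corrected value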
# A number is an active result; – = inactive; ? = inconclusive; · = no result given; + = active, no number. Most compounds without a hit are left out; they make up all but 2.2% or so of the library.
SMILES,hiPSC survival,ABCB6 inh 2,MIN6 prolif,Myeloid diff 2,Cardio protect
C(=Cc1c[nH]c2ccccc12)c1ccc2ccccc2n1,–,–,·,+,–
Cc1nn(Cc2cccc(C(=O)NN)c2)c(C)c1Cl,–,–,–,+,–
CC(OC(=O)c1cccc(S(=O)(=O)N2CCN(C)CC2)c1)C(=O)Nc1ccc(C(N)=O)cc1 (centres undefined),21,–,–,–,–
CCCCn1nnnc1C(c1ccccc1)N1CCN(C(=O)C2CCCO2)CC1 (centres undefined),–,–,·,–,·
COc1ccc(CNC(=O)COC(=O)CCc2nc3ccccc3c(=O)[nH]2)cc1,–,–,–,–,–
COc1ccc(CCCNC(=O)C2(C)Cc3c(-c4ccc(NC(C)=O)cc4)ccnc3O2)cc1 (centres undefined),–,–,·,–,64
Cc1ccc(Cc2c(C)nc3nc(SCC(=O)NCCCN4CCCC4)nn3c2C)cc1,–,–,–,–,–
COc1cccc(NC(=O)c2ccc(NCCCN3CCC(C)CC3)c([N+](=O)[O-])c2)c1,–,–,–,–,–
O=C1c2ccccc2S(=O)(=O)N1CC(O)COc1ccc(Cl)cc1 (centres undefined),–,–,–,–,–
CN(CC(=O)Nc1ccccc1Br)C(=O)CCc1nc2ccccc2c(=O)[nH]1,–,–,–,–,72.7
O=C(Nc1nnc(-c2ccco2)o1)c1ccc([N+](=O)[O-])s1,–,–,–,+,–
CCN(CC)c1ccc(/C=C/c2cc(-c3ccccc3)c3ccccc3n2)cc1,–,–,·,+,–
O=C(CCc1ccc(O)cc1)NN=Cc1ccc2c(c1)OCO2,–,–,·,+,–
O=C(NC1CCCC1)C1CCCN(S(=O)(=O)c2ccc(-n3cnnn3)cc2)C1 (centres undefined),–,–,–,–,–
Cc1[nH]c2ccccc2c1/C=N/Nc1ccc([N+](=O)[O-])cc1,–,–,·,+,–
COC(=O)c1cc(NC(=O)CCc2c(C)nc3ncnn3c2C)cc(C(=O)OC)c1,–,–,–,+,–
CCOC(=O)C(NC(=O)Nc1ccccc1)(OCC)C(F)(F)F (centres undefined),–,–,–,–,–
C=CCNC(=S)NNC(=O)c1ccc(=O)n(Cc2ccc(Cl)cc2Cl)c1,–,–,–,–,–
O=C(Cn1[nH]c(=O)c2ccccc2c1=O)N1CCN(S(=O)(=O)c2ccc(Cl)cc2)CC1,–,–,–,–,74
CCOC(=O)CSc1nc2cc3c(cc2cc1CC)OCCO3,–,–,–,–,–
Cc1ccc(-c2nnn(CC(=O)N(c3cccc(F)c3)C(C(=O)NC3CCCC3)c3ccncc3)n2)o1 (centres undefined),–,–,–,–,–
CC1(C)CC2C1CCC1(O)CC2(C)CCC1N(O)c1ccc(C(=O)NCCO)cn1 (centres undefined),–,–,–,–,51
COc1ccc(CNC(=O)C(c2ccc(C)cc2)N(Cc2cccs2)C(=O)c2ccc3c(c2)OCCO3)cc1 (centres undefined),–,–,–,?,61.2
COc1ccc(NC(=O)C2Cc3c(-c4ccc5c(c4)OCO5)ccnc3O2)cc1 (centres undefined),–,–,·,+,–
Cc1occc1-c1nc(-c2ccncc2)no1,–,–,–,–,–
SMILES,hiPSC survival,ABCB6 inh 2,MIN6 prolif,Myeloid diff 2,Cardio protect
O=C(Nc1nc2ccccc2n1CCN1CCCCC1)c1ccc(Cl)cc1,·,·,–,·,·
O=C(CSc1nc2ccccc2s1)N/N=C/c1cc([N+](=O)[O-])ccc1O,–,–,–,–,53
CC(C)c1ccc(OCC(O)CN2CCCC2)cc1 (centres undefined),–,–,–,–,–
O=C(CSc1nnc(-c2ccccc2)c(-c2ccccc2)n1)Nc1ccc(Br)cn1,–,–,·,–,–
C/C(=N\NC(=O)c1cc(-c2cccc(OC(C)C)c2)nc2ccccc12)c1cccnc1,–,–,–,–,–
C/C(=N\NC(=O)c1ccncc1)c1ccc(NC(=O)c2ccc(Cl)cc2)cc1,–,–,–,–,–
Cc1ccc(C(=O)NCC(c2ccco2)N2CCCCC2)s1 (centres undefined),–,–,–,–,–
CN1CCN(C(=O)CCc2nc3ccccc3c(=O)[nH]2)CC1,–,–,–,–,–
COc1cccc(/C=N/NC(=O)c2cc(-c3ccccn3)nc3ccccc23)c1O,–,–,–,–,58
N#CCSc1nc2cc(C(=O)N3CCC(C(N)=O)CC3)ccc2c2nc3ccccc3n12,–,–,–,–,52
CC(C)CC(NC(=O)c1ccccc1)C(=O)OCC(=O)Nc1ccc(Br)cn1 (centres undefined),–,–,–,–,–
O=C(Nc1c(C(=O)Nc2cccc(F)c2)oc2ccccc12)c1ccc2c(c1)OCO2,–,–,–,–,–
COc1ccc(NC(=O)/C(C#N)=C\c2ccc(N3CCOCC3)o2)cc1,–,–,–,–,–
CC1=CC(C)(C)N(C(=O)CN2C(=O)c3ccccc3C2=O)c2ccc(C)cc21,–,–,–,–,–
O=C(C1=C(O)C(=O)N(CCN2CCOCC2)C1c1ccc(F)cc1)c1cc2ccccc2o1 (centres undefined),–,–,–,–,–
O=C(c1cc2ccccc2oc1=O)N1CCN(c2ccccn2)CC1,–,–,–,–,–
CCOC(=O)C1=C(C)N(CCCCCC(=O)O)C(=O)NC1c1ccc([N+](=O)[O-])cc1 (centres undefined),–,–,–,–,–
Cc1c(O)c(CN2CCCCC2)cc2c1oc(=O)c1ccccc12,–,–,–,–,52
CCOc1ccc(-n2c(Cc3ccccc3)nnc2SCc2c(C)noc2C)cc1,–,–,–,–,–
CCOC(=O)c1c(NC(=O)c2c(-c3ccccc3)noc2C)sc(C)c1-c1ccccc1,–,–,–,+,–
O=C(CN1CC(=O)Oc2ccccc21)OCC(=O)c1cccc(Br)c1,–,–,–,–,59.7
Cc1csc2nc(COC(=O)c3ccc(Cl)c([N+](=O)[O-])c3)cc(=O)n12,–,–,–,–,82
C/C(=N\NS(=O)(=O)c1ccc(C)c([N+](=O)[O-])c1)c1cc2ccccc2o1,–,–,–,+,–
Cc1nc(N)nc(N)c1Oc1ccc(Cl)cc1,–,–,·,+,–
COc1cc(/C=C2\SC(=O)NC2=O)ccc1Oc1ccc([N+](=O)[O-])cn1,–,–,–,–,–
OC[C@@H]1CN(Cc2ccccc2)C[C@H](n2cnc3c(N4CCCC4)ncnc32)O1,–,–,·,–,–
CCN(C(=O)c1ccc(C(C)(C)C)cc1)c1nnc(Cn2nnc3ccccc32)s1,–,–,–,+,–
CCN1/C(=C2/OC(=S)N(C)C2=O)Sc2ccccc21,–,–,·,–,–
O=S(=O)(/N=C(/Sc1ccccc1)c1ccccc1)c1ccccc1,–,–,–,–,52
